Rab9 promoter act: activators of Rab9 promoter. Huh7 Rab9 promoter-luciferase reporter, luminescence, 24 h. Potency, µM (series often up to 9.22 µM), for inactives: at the top dose activation, negative = inhibition, usual class: activators. actives 2.8% (n = 320,000). AID 485297; note: % of control where 0% means no effect; nearly all actives have a fitted effect of over 60% in size
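Promoter activation is measured as luciferase luminescence in Huh7 cells stably transfected with a Rab9 promoter–luciferase construct, following 24 h compound exposure at 37 °C and 10 min reagent incubation at ambient temperature.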
ELG1 genotoxic: induces genotoxicity in HEK293T cells with luciferase-tagged ELG1 | HEK293T ELG1-luciferase reporter, luminescence, 16 h | AID 504466 | actives 1.3% (n = 330,000) | Potency, µM (top dose mostly 46 µM), inactives show at the highest dose activity change, positive = activation, most hits filed as activators; note: % of control where 0% means no effect; nearly all actives have a fitted effect of over 60% in size
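Quantitative HTS format in 1536-well plates. HEK293T ELG1-luciferase reporter cells receive test compound and are incubated 16 hr at 37 °C, 5% CO2; ONE-Glo added, 30 min room temperature, then luminescence read.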
FLuc counter: inhibits or activates purified firefly luciferase, miR-21 counter-screen | P08659 | purified FLuc, Km substrates, luminescence inhibition | Potency, µM (series often up to 57.5 µM), inactives show at the highest dose activity change, negative = inhibition, usual class: inhibitors | actives 6.9% (n = 360,000) | AID 588342;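 note: plate controls were vehicle for no effect and reference inhibitor for full effect; nearly all actives have a fitted effect of over 55% in size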
Target sequence (P08659 whole entry, looked up): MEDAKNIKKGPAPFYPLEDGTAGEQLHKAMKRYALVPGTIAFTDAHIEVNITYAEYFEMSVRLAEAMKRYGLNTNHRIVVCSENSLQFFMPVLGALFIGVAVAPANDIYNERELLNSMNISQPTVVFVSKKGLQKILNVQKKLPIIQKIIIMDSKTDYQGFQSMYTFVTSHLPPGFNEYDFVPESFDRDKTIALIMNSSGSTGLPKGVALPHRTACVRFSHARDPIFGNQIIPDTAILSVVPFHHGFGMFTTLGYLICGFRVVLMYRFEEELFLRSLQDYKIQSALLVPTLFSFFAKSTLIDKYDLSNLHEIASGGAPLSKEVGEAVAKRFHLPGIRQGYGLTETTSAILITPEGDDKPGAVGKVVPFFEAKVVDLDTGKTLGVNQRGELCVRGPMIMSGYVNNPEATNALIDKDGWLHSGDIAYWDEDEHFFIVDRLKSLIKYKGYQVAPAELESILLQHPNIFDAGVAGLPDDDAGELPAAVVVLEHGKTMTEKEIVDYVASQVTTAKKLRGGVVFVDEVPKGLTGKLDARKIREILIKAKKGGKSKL
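Biochemical qHTS of compounds, final roughly 60 µM downward over six points, against 10 nM purified firefly luciferase using Km concentrations of substrates (10 uM D-luciferin, 10 uM ATP) in Tris acetate pH 7.5 buffer; luminescence output.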
NPC1 prom act: activators of NPC1 promoter; Huh7 NPC1 promoter luciferase reporter, 24 h; Potency, µM (series often up to 9.22 µM), without a hit: top-dose activation, most hits filed as activators; actives 2.4% (n = 320,000); note: % of control where 0% means no effect; nearly all actives have a fitted effect of over 60% in size
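Stably transfected Huh7 (NPC1 promoter→luciferase), 1500 cells/well in Opti-MEM + 10% FBS, 2 h settle, then compound 24 h at 37 °C. Luminescence after 10 min with Amplite reagent.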
SMN2 splice enh: SMN2 splice variant enhancement; HEK293 SMN2-luciferase splicing reporter, luminescence, 30-36 h; Potency, µM (top dose mostly 46.1 µM), without a hit: at the highest dose activity change, positive = activation, usual class: activators; actives 2.8% (n = 210,000); AID 1458; note: % of control where 0% means no effect; nearly all actives have a fitted effect of over 55% in size
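HEK293 cells carry an SMN2 minigene-luciferase reporter in which exon 7 inclusion puts luciferase in frame. Cells were seeded at 2000 cells/well, attached for 10-12 hours, then exposed to compounds for 30-36 hours at 37C before ONE-Glo luminescence.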
ELG1 DNA repair: blocks ELG1-dependent DNA repair in HEK293T cells | HEK293T ELG1-luciferase reporter, luminescence, 16 h; DNA damage induced by 5-fluorouridine | Potency, µM (series often up to 46.1 µM), without a hit: at the top dose activity change, negative = inhibition, hits mostly inhibitors | actives 2.3% (n = 330,000) | AID 504467; note: % is set by controls: 0 for no effect and ±100 for the full control effect; nearly all actives have a fitted effect of over 55% in size
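DMSO vehicle served as the neutral condition. Each well held 2,000 cells given 5-fluorouridine plus compound; after 16 hr at 37 °C/5% CO2, ONE-Glo was added and luciferase measured 30 min later.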
Numbers without * were called inactive; ? = inconclusive; · = not tested or not shown; [ ] = another dose, or the depositor's remark. In the library only some 9.3% were active in any assay of this set; here they are far more common. Calls come from the whole dose curve; as a rule, active = well fitted curve in the direction sought with a large enough effect; inconclusive = small, poorly fitted or top-dose-only effect, or another doubt; inactive = no such curve, though single readings can be large; an effect the other way counts as inactive or inconclusive. Potency is the fitted concentration of half-maximal effect.

SMILES	Rab9 promoter act	ELG1 genotoxic	FLuc counter	NPC1 prom act	SMN2 splice enh	ELG1 DNA repair
N#Cc1ccc(CSc2nnc(Nc3ccccc3)s2)cc1	-5.1%	2.5%	-1.3%	-1.0%	-21.8%	-17.2%
Cc1ccccc1-c1noc(-c2ccc(Cl)cc2)n1	2.82µM*	?	1.07µM*	3.98µM*	11.2µM*	?
COc1ccc(-c2nc(-c3ccc(O)cc3O)cs2)cc1OC	?	?	10.7µM*	15.8%	?	9.1%
Cc1ccc(C(=O)O/N=C/c2c(Cl)n(C)c3ccccc23)cc1	-0.2%	-0.8%	2.69µM*	-0.1%	?	0.3%
CC1=NOC(=O)/C1=C/c1ccc(N(C)C)cc1	0.6%	5.6%	7.57µM*	-1.0%	·	?
CCc1ccccc1NC(=O)c1ccc2c(SCC(=O)O)c3c(nc2c1)CCC3	·	·	?	·	0.0%	·
CCOC(=O)CN(C)C(=O)CCc1nnc(-c2ccsc2)o1	-2.5%	-1.4%	-9.5%	0.4%	·	0.3%
Cc1ccc(Cn2nnc3c(=O)[nH]c(C4CCCN(S(=O)(=O)c5ccccc5F)C4)nc32)cc1 (configuration not stated)	2.3%	9.0%	0.2%	-7.5%	·	?
O=C(O)CCC(=O)Nc1ccc2c(c1)oc1ccccc12	-4.7%	15.5%	23.9µM*	2.2%	17.1%	11.5%
Cn1cnnc1SCc1ccc(C(=O)N/N=C/c2cccs2)cc1	-22.9%	11.0%	16.9µM*	2.3%	?	?
CCc1ccc(NC(=O)C2CCN(S(=O)(=O)c3ccc4c(c3)CC(C)N4C(C)=O)CC2)cc1 (configuration not stated)	-20.5%	-11.2%	5.2%	-6.6%	·	7.3µM*
COc1ccc(-c2cn3nc(N4CCCC(C(=O)Nc5ccc(C)c(C)c5)C4)sc3n2)cc1 (configuration not stated)	·	·	-16.7%	·	·	·
Cc1cccc(N(CC(=O)NCCSc2nc3ccccc3s2)S(=O)(=O)c2ccccc2)c1	-2.6%	-1.1%	-1.3%	-0.4%	-4.1%	16.4µM*
Clc1ccc(Nc2nc3cccnc3s2)cc1	2.51µM*	?	?	2.82µM*	12.6µM*	?
Cc1ccc(NC(=O)COC(=O)CCc2ccccc2)c(Cl)c1	-1.6%	7.6%	16.9µM*	-1.3%	·	?
Cc1ccc(C(=O)OCC(=O)NC2CCCC(C)C2C)cc1S(=O)(=O)N1CCCCC1 (configuration not stated)	0.5%	-1.1%	1.2%	-3.6%	·	?
COc1cc(NC(=O)NNC(=O)c2cc3occc3n2C)cc(OC)c1OC	4.5%	1.9%	-0.9%	0.4%	·	20.0%
C#CCN1c2ccccc2Sc2cccnc21	-6.7%	-3.0%	-1.9%	-10.6%	·	-2.8%
CCOc1cnc(-c2c(-c3c(F)cccc3Cl)noc2C)o1	-4.1%	0.9%	3.8%	-4.6%	-67.9%	-29.4%
N#C/C(=C/c1ccccc1Cl)c1nc(-c2cc3ccccc3oc2=O)cs1	·	·	-6.8%	·	-5.9%	·
Cc1nn2c(=O)cc(COC(=O)c3cccc(NC(=O)c4ccc(C(C)(C)C)cc4)c3)nc2s1	·	·	0.536µM*	·	·	·
CN1CCN(C(=O)c2cnn3c(C(F)(F)F)cc(-c4ccc5c(c4)OCO5)nc23)CC1	2.1%	?	0.7%	0.4%	·	5.8µM*
CC(=Nc1ccc(O)cc1)c1sc2ccccc2c1O	1.12µM*	4.61µM*	2.39µM*	1.78µM*	10µM*	?
COc1ccc(C(=O)Nc2ccc(-c3nc4cc(C)ccc4o3)c(O)c2)cc1	·	·	-3.2%	·	1.3%	·
COc1ccccc1C(=O)NCC(=O)NC(C)CCc1ccccc1 (configuration not stated)	-6.6%	7.7%	3.01µM*	2.0%	·	1.0%
SMILES	Rab9 promoter act	ELG1 genotoxic	FLuc counter	NPC1 prom act	SMN2 splice enh	ELG1 DNA repair
Cc1cc(C)cc(NC(=O)c2cc3c(=O)n4ccccc4nc3s2)c1	-0.3%	13.3%	3.6%	0.2%	·	9.1%
Cc1nc2ccccc2n1CC(=O)NC(C)C1CC2CCC1C2 (configuration not stated)	-25.6%	-5.9%	0.6%	-27.1%	-48.4%	5.17µM*
CCOc1ccc(-n2cc(-c3ccccc3)c3c(NC4CCCC4)ncnc32)cc1	·	·	-8.1%	·	·	·
CC(C)c1ccc(NCCC(=O)c2cccs2)cc1	?	?	12µM*	?	18.2%	?
O=C(OC1CCCCC1)c1ccc(NC(=O)c2ccco2)cc1	3.55µM*	8.3%	13.5µM*	?	?	?
CCOc1ccc(NC(=O)c2cccc3c2C(=O)N(Cc2cccnc2)C3)cc1	5.1%	?	8.49µM*	0.9%	17.9%	9.4%
CCc1nc(NC(=O)NS(=O)(=O)c2ccccc2C(=O)OC)nc(OC)n1	-7.5%	4.0%	-1.4%	-3.5%	·	0.2%
Cc1c(NC(=O)c2ccccc2)cc(C(C)C)c(O)c1S(=O)(=O)c1ccc(Cl)cc1	·	·	-18.7%	·	·	·
Oc1ccc2ccccc2c1N=Nc1ccccc1F	1.6%	1.2%	16.9µM*	?	·	10.3%
Cc1cccnc1NC(=O)Nc1ccc(Cl)cc1	3.98µM*	?	4.26µM*	-8.3%	·	?
Cn1c(=O)c2c(ncn2Cc2nnc(N)s2)n(C)c1=O	-6.2%	0.5%	2.0%	-3.4%	-20.1%	4.9%
Cc1ccc(CCNC(=O)c2c[nH]c3ccc(S(=O)(=O)Nc4ccc(C)cc4C)cc3c2=O)cc1	-2.6%	·	6.5%	-4.4%	·	·
Nc1c(N=Nc2ccccc2F)c(=O)[nH]n1-c1ccccc1	?	?	3.79µM*	?	20.3%	?
Cc1ccn2c(=O)nc(SCC(=O)c3ccccc3)nc2c1	?	?	15.1µM*	?	·	?
CCCc1nc2sc3c(=O)n(N)cnc3c2c2c1COC(C)(C)C2	-1.8%	3.5%	2.2%	6.9%	-17.8%	0.8%

Screening data from PubChem BioAssay.
